Compound activity deposited in PubChem BioAssay by The Scripps Research Institute Molecular Screening Center.
The list is not random: actives were taken first. Their share in the collection is about 3.4%.
MITF inh: inhibitors of human MITF; O75030; AlphaScreen MITF homodimerization, bead proximity signal; inhibition, % at 2.6 µM; hit rate 0.91% among 650,000; AID 1259374; in the data active = inhibition above about 50%
Target sequence (O75030 whole entry, looked up): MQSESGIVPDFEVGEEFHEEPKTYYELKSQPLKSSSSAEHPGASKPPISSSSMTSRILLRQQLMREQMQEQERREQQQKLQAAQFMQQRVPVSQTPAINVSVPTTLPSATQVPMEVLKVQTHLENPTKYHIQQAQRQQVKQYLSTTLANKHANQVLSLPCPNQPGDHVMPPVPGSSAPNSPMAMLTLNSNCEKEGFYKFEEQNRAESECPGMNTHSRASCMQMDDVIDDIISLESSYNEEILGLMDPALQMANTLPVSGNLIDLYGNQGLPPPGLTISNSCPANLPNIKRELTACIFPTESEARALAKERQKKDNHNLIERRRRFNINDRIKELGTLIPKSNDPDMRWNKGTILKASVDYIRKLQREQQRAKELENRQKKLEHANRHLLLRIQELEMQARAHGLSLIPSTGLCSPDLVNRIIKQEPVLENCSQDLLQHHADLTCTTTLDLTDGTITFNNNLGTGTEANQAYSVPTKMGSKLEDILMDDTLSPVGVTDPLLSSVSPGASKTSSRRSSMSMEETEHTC
GPR151 ag: activates the human receptor GPR151; PathHunter beta-arrestin GPR151 cells, luminescence; hit rate 1% among 650,000; Q8TDV0; activation, % at 11.2 µM; in the data active = activation above about 4.9%
TEAD-YAP inh: TEAD-YAP interaction inhibition; AID 1259422; hit rate 1.4% among 640,000; inhibition, % at 9.12 µM; HEK-TIYL cells, TEAD-Gal4/YAP UAS-luciferase luminescence; in the data active = inhibition above about 32%
FBW7 act: human FBW7 E3 ligase activation, primary screen | hit rate 0.13% among 650,000 | AlphaScreen FBW7–phospho-cyclin E peptide binding, activator screen | Q969H0 | normalized activity (activation), % at 26.1 µM; in the data active = normalized activity above about 1.9%;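 also: purified mutant Fbw7 with reduced substrate affinity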
GPR151 confirm: confirmation of human GPR151 activators. GPR151 PathHunter beta-arrestin cells, luminescence, 90 min; % of EA-reagent control over plate median. 6,700 tested, under 10 active. activation, % at 11.2 µM. AID 1508609. shares compounds with GPR151 ag;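 active = mean percent activation across replicates above the confirmation screen cutoff of 4.91%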
GPR119 counter: GPR119 activation, counter-screen for GPR151 activators | shares compounds with GPR151 ag | GPR119 PathHunter beta-arrestin cells, luminescence, 90 min; 0 = compound-well median, 100 = enzyme-acceptor control | activation, % at 11.2 µM | hit rate 0.3% among 6,700 | AID 1508611;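 active = mean percent activation in the counterscreen above 29.09%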;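 also: counterscreen on off-target GPR119 to flag nonselective hits from the GPR151 activator screen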
Hits are given with their value; 0 = inactive; - = no result given; ! = not active in a repeat.

SMILES	MITF inh	GPR151 ag	TEAD-YAP inh	FBW7 act	GPR151 confirm	GPR119 counter
Cn1c(=O)oc2cc(S(=O)(=O)N3CCC(N4CCCCC4)CC3)ccc21	0	5.9	0	0	0	0
NNC(=O)CCCNS(=O)(=O)c1ccc([N+](=O)[O-])cc1	0	5.7	0	0	0	0
O=S(=O)(NN=C1CCCCCC1)c1ccccc1	0	15	0	0	0	0
CCCCCC1C/C(=N/OC(C)=O)C=C(C)C1C(=O)OC (stereo unspecified)	0	7.3	0	0	0	0
Cc1ccc(N2C(=O)SC(Nc3ccc(F)cc3)C2=O)cc1 (stereo unspecified)	0	5.4	0	0	0	0
CC(C(=O)Nc1nc2ccccc2s1)N1C(=O)c2ccccc2C1=O (stereo unspecified)	0	9.7	0	0	0	0
CCNc1nc(NCCN2CCOCC2)c2ncn(-c3ccsc3)c2n1	0	6.5	33.5	0	0	0
Cc1ccc(S(=O)(=O)N2CCn3cccc3C2c2ccc(F)cc2)cc1 (stereo unspecified)	0	0	0	0	-	-
CCOC(=O)C1=C(C)N=c2s/c(=C/c3ccccc3)c(=O)n2C1c1ccc(C)cc1 (stereo unspecified)	0	0	0	0	-	-
Cc1ccc2nc(-c3ccc(NC(=O)c4cc(I)ccc4Br)cc3)oc2c1	0	0	0	0	-	-
O=C(Nc1cccc(Oc2ccc(C(=O)O)c(C(=O)O)c2)c1)c1ccc(-c2ccccc2)cc1	0	6.9	0	0	0	0
Cc1cc2nc(C3CCCN3C(=O)CN3CCCCC3)[nH]c2cc1C (stereo unspecified)	0	0	0	0	-	-
Cc1cc2ncn(CCC(=O)NC(C)(C)C)c2cc1C	0	5.3	0	0	0	0
Cc1cc(Br)ccc1N1C(=O)c2cccnc2C1=O	0	0	0	0	-	-
COc1ccccc1C1C=C(c2ccc(I)cc2)Nc2ncnn21 (stereo unspecified)	0	7.4	0	0	0	0
CCCNCCC1CCC(=O)N1CCc1cccc(OC)c1 (stereo unspecified)	0	6.7	0	0	0	0
COCc1ccc(-c2nccnc2NS(=O)(=O)Cc2cccc(Cl)c2)cc1	0	0	0	0	-	-
COc1ccc(C(=O)N2c3ccccc3CC2C)cc1OC (stereo unspecified)	0	6.4	0	0	0	0
COCCCNC(=S)NNC(=O)OC(C)(C)C	0	0	0	0	-	-
COc1ccc(-c2nnc(SCC(=O)c3ccccc3F)o2)cc1	0	0	0	0	-	-
COc1ccccc1C(c1ccc(C)o1)c1ccc(C)o1	0	0	0	0	-	-
CCCN1C(=O)C(=O)c2cc(C)ccc21	0	0	0	0	-	-
CC(NCCc1ccc(O)cc1)C(O)c1ccc(O)cc1 (stereo unspecified)	0	0	0	0	-	-
Cc1ccc(NC(=O)C(C)N(c2ccccc2)S(C)(=O)=O)c(C)c1 (stereo unspecified)	0	0	0	0	-	-
CCn1c(N)c(C(=O)N2CCCCC2)sc1=S	0	5.4	0	0	0	0
SMILES	MITF inh	GPR151 ag	TEAD-YAP inh	FBW7 act	GPR151 confirm	GPR119 counter
CC1=C(C#N)C(c2ccc(C(C)C)cc2)C(C#N)=C(C)N1	0	9.9	0	0	0	0
O=c1c(CN2CCN(c3ccc(F)cc3)CC2)coc2ccccc12	0	0	0	0	-	-
CCS(=O)(=O)c1ccc(O)c(NS(=O)(=O)c2cc(C(=O)O)ccc2Cl)c1	0	0	0	0	-	-
O=C(NC(=S)NCc1ccccc1)c1ccccc1F	0	7.0	0	0	0	0
Cc1cc(C)n2c(SCC(=O)NC(=O)NC(C)(C)C)nnc2n1	0	5.5	0	0	0	0
CCCCCOc1ccc(NC(=O)C(C)C)cc1	0	14	0	0	0	0
CC(=O)Nc1ccc(Nc2cc(C)nc(Nc3ccccc3)n2)cc1	0	0	0	0	-	-
Cc1cc(C(=O)Nc2cc(Cl)ccc2O)on1	0	10	0	0	0	0
Fc1ccc(-c2ccc(SCc3cccnc3)nn2)cc1	0	0	0	0	-	-
Cc1cc(Br)ccc1NC(=O)c1sc2ncnc(N3CCC(C)CC3)c2c1C	0	0	0	0	-	-
COc1ccc2nc(NC(=O)c3cc(Br)ccc3Cl)sc2c1	0	0	0	0	-	-
CC(=O)C1C(=O)CC(C)(C)C(Cl)C1=O (stereo unspecified)	0	0	0	0	-	-
C=CCNC(=S)N/N=C/c1ccc2c(c1)OCCO2	0	0	0	0	-	-
N#Cc1ccc(NC(=O)COC(=O)CCC(=O)c2ccc3c(c2)OCCO3)cc1	0	11	0	0	6.8	0
O=C(NCc1ccco1)c1cc([N+](=O)[O-])ccc1N1CCCCC1	0	0	0	0	-	-
CC(=O)Nc1ccccc1OC(F)F	0	7.1	0	0	0	0
Cc1cc(NCCOc2ccccc2)nc(Nc2ccccc2)n1	0	0	0	0	-	-
CC(C)c1ccc(C2C(C#N)=C(N)OC(N)=C2C#N)cc1	0	0	0	0	-	-
CCCCNC(=O)CSc1nnc(-c2cccnc2)n1-c1ccccc1OC	0	0	0	0	-	-
C/C(=N\Nc1cccc([N+](=O)[O-])c1)c1ccc(Cl)s1	0	0	0	0	-	-
O=C(CSCC(=O)Nc1cccc(C(F)(F)F)c1)Nc1cccc(C(F)(F)F)c1	0	0	0	0	-	-
FC(F)(F)c1cccc(CNc2nc(Nc3ccncc3)nc3c2ncn3-c2ccsc2)c1	0	0	0	0	-	-
Cc1ccc(C=Nc2ccc(C(N)=O)cc2)o1	0	0	0	0	-	-
CCOC(=O)C(C(=O)Nc1ccccc1OC)C1CCCCC1 (stereo unspecified)	0	5.1	0	0	0	0
Cc1ccccc1CC1(C)C(=O)Nc2ccccc21 (stereo unspecified)	0	0	0	0	-	-
SMILES	MITF inh	GPR151 ag	TEAD-YAP inh	FBW7 act	GPR151 confirm	GPR119 counter
CC(=O)O[C@H]1CC[C@@]2(C)C(C[C@@H](OC(C)=O)[C@@]3(C)C4=CC(=O)O[C@@H](c5ccoc5)[C@]4(C)CCC23)C1(C)C (stereo partly specified)	0	6.5!	0	0	0	0
Cc1ncn(-c2ccc(Nc3ncc4cccc(-c5ccc(F)cc5)c4n3)cc2)n1	0	0	0	0	-	-
CCN(CC)c1ccc(C2NC(=O)NC(C)=C2C(=O)OCc2ccc3c(c2)OCO3)cc1 (stereo unspecified)	0	0	0	0	-	-
CC1=NN(c2ccccc2)C(=O)/C1=C/c1ccc(Cl)cc1	0	0	0	0	-	-
COC(=O)c1ccccc1NC(=O)CCSCCC(=O)Nc1ccccc1C(=O)OC	0	6.3	0	0	0	0
O=C(Cc1ccccc1)Nc1cnn(-c2cccc(C(=O)Nc3cccc(CN4CCOCC4)c3)c2)c1	0	5.2	0	0	0	0
